Measured values reported in ChEMBL document CHEMBL3988442, “University of Dundee, Small-Polar-MMV Screening Library” (2021).
For part of these data: Measured potencies and affinities stand elsewhere.

Key:
Set-up in all cases: scale not given: direction of the effect not stated beside the values
[1] = target: Protein translocase subunit SecA (Escherichia coli (strain K12)) (UniProt P10408); assay: Assay to Identify E. coli SecA ATPase Inhibitors; format: functional; conditions: 30 µM
[2] = target: T1, Ubiquitin-activating enzyme e1, putative (Leishmania donovani (strain BPK282A1)) (UniProt E9BSI1); assay: Leishmania donovani Ubiquitin Activating Enzyme (LdE1); format: functional; conditions: 30 µM
T1 sequence (whole entry): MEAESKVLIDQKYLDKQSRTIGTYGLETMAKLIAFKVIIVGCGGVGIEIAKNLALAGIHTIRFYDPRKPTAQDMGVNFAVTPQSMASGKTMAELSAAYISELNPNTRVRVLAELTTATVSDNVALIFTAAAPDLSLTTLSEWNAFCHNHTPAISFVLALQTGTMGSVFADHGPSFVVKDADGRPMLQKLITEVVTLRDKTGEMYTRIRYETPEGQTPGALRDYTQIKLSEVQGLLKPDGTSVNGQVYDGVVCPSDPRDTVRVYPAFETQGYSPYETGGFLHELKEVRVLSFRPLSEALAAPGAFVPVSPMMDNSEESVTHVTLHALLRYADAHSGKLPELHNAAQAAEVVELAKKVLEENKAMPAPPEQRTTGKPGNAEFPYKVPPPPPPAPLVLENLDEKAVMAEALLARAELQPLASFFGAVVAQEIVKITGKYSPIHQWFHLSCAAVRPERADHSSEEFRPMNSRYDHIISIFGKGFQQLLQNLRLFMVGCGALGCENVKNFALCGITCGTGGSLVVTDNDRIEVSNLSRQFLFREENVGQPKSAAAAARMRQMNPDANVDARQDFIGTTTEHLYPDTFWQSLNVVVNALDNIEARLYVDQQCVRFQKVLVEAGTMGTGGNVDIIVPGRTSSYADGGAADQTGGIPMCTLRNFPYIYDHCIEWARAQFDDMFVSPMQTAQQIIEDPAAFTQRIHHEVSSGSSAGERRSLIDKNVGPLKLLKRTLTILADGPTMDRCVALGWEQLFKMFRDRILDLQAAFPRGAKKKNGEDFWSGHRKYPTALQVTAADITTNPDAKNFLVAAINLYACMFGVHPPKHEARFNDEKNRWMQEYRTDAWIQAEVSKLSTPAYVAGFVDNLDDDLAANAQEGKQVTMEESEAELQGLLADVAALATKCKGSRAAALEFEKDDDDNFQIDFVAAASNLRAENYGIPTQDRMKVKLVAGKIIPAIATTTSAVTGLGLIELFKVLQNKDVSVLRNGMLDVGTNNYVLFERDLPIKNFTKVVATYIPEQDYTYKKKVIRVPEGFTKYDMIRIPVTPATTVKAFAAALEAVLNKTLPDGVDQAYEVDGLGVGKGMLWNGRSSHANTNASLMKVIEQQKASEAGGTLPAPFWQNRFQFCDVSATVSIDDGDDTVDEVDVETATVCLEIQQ

[3] = target: Sialic acid-binding Ig-like lectin 9 (Homo sapiens) (UniProt Q9Y336); assay: Hs-Siglec9 ALPHAscreen SOP 20170721; conditions: 10 µM
Chain of Sialic acid-binding Ig-like lectin 9 (Homo sapiens) (Q9Y336 whole entry): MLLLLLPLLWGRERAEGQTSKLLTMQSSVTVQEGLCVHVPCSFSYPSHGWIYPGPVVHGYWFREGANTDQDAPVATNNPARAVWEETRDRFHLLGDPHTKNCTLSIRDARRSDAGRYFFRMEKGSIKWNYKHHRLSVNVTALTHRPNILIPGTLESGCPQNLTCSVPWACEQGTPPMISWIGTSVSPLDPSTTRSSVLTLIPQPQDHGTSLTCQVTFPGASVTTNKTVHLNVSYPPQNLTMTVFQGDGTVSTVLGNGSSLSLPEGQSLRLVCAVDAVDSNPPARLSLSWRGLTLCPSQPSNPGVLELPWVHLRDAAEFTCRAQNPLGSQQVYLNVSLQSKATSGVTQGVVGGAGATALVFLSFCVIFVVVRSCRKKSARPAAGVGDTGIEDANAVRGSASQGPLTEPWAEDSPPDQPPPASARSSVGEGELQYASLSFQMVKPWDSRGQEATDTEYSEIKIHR

Trypanosoma cruzi = assay: Trypanosoma cruzi phosphomannomutase and mannose-1-phosphate guanylyltransferase assay; format: functional; conditions: 10 µM
[4] = target: T2, Arginase-2, mitochondrial (Homo sapiens) (UniProt P78540); assay: in vitro enzyme assay to detect the production of urea directly proportional to the activity of Arginase II; format: functional; conditions: 33.3 µM; also: in the data most compounds retested in dose-response had high values
T2 sequence (whole entry): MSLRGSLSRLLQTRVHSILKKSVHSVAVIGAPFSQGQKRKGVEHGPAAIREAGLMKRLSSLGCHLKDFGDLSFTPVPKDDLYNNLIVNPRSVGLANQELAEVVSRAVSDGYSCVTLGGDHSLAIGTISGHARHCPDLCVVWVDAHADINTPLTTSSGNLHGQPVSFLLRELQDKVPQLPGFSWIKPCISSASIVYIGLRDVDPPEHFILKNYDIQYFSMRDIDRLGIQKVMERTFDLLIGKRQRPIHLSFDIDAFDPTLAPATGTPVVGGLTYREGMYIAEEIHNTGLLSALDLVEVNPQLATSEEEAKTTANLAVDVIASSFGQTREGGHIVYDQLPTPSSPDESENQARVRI

[5] = target: T3, Proteasome subunit beta (Trypanosoma cruzi) (UniProt O96673); assay: Trypanosoma cruzi proteasome chymotrypsin-like activity (TcProtChymo) assay.; also: in the data most compounds retested in dose-response had high values; format: functional; conditions: 9.37 µM
T3 sequence (whole entry): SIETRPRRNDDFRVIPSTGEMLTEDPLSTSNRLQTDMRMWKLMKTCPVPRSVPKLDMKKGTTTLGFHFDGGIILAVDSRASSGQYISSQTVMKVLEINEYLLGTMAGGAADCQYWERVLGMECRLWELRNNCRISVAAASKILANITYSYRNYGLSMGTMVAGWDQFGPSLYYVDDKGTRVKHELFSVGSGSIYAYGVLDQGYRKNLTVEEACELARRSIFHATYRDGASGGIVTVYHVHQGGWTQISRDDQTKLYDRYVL

Homo sapiens = species on record: Homo sapiens; assay: To identify inhibition of the IFN signalling (Jak-Stat) pathway via expression of an eGFP reporter gene under the control of an IFN-stimulated response element (ISRE) containing MxA promoter.; format: functional; conditions: 30 µM
[6] = target: T4, Tyrosyl-tRNA synthetase, putative (Trypanosoma cruzi (strain CL Brener)) (UniProt Q4DSP6); assay: Trypanosoma cruzi tyrosyl tRNA synthetase (TcYRS) _High Tyrosine SOP; format: functional; conditions: 30 µM; also: in the data most compounds retested in dose-response had high values
T4 sequence (whole entry): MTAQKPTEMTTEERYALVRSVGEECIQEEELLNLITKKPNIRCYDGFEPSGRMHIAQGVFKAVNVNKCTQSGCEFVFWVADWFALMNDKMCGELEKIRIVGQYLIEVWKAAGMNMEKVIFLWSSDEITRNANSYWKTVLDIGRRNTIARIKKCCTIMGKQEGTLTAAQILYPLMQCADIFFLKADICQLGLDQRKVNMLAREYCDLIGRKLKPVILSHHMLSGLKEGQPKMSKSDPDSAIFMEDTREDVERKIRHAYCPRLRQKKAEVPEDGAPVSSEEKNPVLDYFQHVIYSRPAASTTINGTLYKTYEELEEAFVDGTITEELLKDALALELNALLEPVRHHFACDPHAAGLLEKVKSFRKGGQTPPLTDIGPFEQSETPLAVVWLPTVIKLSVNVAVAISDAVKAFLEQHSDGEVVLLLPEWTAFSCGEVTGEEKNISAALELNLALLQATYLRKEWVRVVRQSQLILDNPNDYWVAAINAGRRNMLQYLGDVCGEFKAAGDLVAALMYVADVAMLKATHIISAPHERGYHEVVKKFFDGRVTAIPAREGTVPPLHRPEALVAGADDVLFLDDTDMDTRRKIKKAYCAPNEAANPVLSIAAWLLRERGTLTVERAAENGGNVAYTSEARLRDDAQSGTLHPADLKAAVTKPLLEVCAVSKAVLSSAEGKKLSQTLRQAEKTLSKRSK

[7] = target: T4, Tyrosyl-tRNA synthetase, putative (Trypanosoma cruzi (strain CL Brener)); assay: Trypanosoma cruzi tyrosyl tRNA synthetase (TcYRS) SOP; format: functional; conditions: 30 µM
[8] = target: Chromo domain-containing protein 1 (Saccharomyces cerevisiae (strain ATCC 204508 / S288c) (Baker's yeast)) (UniProt P32657); assay: ScCHD-1 Enzyme Inhibition Assay; format: functional; conditions: 30 µM; also: in the data most compounds retested in dose-response had high values
Chain of Chromo domain-containing protein 1 (Saccharomyces cerevisiae (strain ATCC 204508 / S288c) (Baker's yeast)) (P32657 whole entry, the tested form may be a part): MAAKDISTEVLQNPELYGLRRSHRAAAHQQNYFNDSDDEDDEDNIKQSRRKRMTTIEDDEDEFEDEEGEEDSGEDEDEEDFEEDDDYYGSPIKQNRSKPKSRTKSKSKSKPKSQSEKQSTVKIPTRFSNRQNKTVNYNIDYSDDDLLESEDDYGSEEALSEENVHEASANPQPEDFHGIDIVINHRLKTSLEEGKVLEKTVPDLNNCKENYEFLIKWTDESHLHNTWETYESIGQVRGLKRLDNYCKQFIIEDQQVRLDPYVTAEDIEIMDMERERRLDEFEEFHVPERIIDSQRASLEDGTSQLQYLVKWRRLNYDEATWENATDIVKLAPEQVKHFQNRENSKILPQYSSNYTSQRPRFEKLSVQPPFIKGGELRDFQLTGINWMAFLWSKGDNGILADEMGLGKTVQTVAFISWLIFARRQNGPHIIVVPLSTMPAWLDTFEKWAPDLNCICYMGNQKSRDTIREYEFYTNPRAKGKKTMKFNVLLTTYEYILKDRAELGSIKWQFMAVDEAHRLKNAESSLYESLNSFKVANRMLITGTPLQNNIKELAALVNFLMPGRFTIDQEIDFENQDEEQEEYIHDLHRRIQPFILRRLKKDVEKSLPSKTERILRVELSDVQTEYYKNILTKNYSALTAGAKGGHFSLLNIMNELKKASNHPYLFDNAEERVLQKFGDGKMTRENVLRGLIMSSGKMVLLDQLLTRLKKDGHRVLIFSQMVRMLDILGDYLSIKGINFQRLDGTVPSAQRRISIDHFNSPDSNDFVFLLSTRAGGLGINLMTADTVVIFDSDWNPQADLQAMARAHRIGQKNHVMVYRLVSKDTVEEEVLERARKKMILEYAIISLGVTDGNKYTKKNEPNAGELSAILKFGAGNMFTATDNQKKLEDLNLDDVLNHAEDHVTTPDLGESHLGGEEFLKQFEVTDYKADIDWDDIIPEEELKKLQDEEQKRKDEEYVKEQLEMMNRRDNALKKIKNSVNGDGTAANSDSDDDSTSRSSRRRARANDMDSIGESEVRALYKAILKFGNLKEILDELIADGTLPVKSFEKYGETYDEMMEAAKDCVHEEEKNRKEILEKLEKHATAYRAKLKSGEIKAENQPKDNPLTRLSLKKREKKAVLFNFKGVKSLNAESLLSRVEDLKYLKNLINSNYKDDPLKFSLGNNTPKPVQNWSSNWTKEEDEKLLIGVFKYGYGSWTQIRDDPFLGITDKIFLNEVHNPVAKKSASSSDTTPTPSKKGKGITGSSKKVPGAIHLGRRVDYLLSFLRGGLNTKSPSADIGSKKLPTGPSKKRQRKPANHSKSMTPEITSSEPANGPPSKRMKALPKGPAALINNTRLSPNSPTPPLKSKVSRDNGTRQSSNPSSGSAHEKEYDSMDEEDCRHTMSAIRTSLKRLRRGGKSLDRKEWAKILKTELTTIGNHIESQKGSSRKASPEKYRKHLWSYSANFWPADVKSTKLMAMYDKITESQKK

Chain of Protein translocase subunit SecA (Escherichia coli (strain K12)) (P10408 whole entry): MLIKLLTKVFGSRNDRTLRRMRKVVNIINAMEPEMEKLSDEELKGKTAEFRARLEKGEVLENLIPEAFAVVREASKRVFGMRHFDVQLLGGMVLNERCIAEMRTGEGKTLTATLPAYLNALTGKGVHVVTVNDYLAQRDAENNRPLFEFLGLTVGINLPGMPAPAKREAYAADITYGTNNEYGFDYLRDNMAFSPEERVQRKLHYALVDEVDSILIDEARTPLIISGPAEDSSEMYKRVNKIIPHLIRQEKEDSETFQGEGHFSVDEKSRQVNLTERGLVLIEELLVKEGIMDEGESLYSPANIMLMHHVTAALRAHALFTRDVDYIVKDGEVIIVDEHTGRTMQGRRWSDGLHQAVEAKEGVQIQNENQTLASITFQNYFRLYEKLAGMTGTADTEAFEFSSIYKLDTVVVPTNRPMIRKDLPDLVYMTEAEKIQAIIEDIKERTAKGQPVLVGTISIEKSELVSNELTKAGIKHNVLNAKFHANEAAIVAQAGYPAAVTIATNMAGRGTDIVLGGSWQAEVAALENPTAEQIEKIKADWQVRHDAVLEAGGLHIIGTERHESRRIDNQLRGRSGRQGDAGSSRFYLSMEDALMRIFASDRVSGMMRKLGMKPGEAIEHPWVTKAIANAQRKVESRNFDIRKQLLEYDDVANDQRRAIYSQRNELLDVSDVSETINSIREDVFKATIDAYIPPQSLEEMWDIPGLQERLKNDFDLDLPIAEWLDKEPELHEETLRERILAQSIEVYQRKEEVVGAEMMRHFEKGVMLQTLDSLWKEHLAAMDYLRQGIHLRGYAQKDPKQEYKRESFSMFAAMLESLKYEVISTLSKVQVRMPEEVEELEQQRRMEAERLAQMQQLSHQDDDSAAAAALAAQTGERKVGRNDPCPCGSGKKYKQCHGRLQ

## CC(=O)N(Cc1noc(C2CC2)n1)C1CCN(Cc2ccncc2)C1 (stereo not given)
[1]
  Percent Effect: -3.41%
[2]
  Percent Effect: 5.13%
[3]
  Percent Effect: -20.1%
Trypanosoma cruzi
  Percent Effect: 11.6%
[4]
  Percent Effect: -4.51%
[5]
  Percent Effect: 4.86%
Homo sapiens
  Percent Effect: 4.66%
[6]
  Percent Effect: 1.44%
[7]
  Percent Effect: 10.8%
[8]
  Percent Effect: -5.11%

## Cc1ccc(-c2nnc(CNCCn3cc(C)cn3)o2)cc1
[1]
  Percent Effect: 0.127%
[2]
  Percent Effect: 7.79%
[3]
  Percent Effect: 7.81%
Trypanosoma cruzi
  Percent Effect: -0.56%
[4]
  Percent Effect: 1.02%
[5]
  Percent Effect: 6.67%
Homo sapiens
  Percent Effect: -6.58%
[6]
  Percent Effect: 4.9%
[7]
  Percent Effect: 11.8%
[8]
  Percent Effect: -4.71%

## O=S(=O)(NCCN1CCCCC1Cn1cncn1)c1ccccc1 (stereo not given)
[1]
  Percent Effect: -1.12%
[2]
  Percent Effect: 0%
[3]
  Percent Effect: 6.15%
Trypanosoma cruzi
  Percent Effect: 1.68%
[4]
  Percent Effect: 7.99%
[5]
  Percent Effect: -5.61%
Homo sapiens
  Percent Effect: -18.3%
[6]
  Percent Effect: 1.96%
[7]
  Percent Effect: 9.41%
[8]
  Percent Effect: -1.75%

## CC(=O)N1C[C@@H](c2ccsc2)[C@@H]2CN(Cc3cccc(Cl)c3)CC[C@@H]21
[1]
  Percent Effect: -3.63%
[2]
  Percent Effect: 9.33%
[3]
  Percent Effect: 5.9%
Trypanosoma cruzi
  Percent Effect: -1.97%
[4]
  Percent Effect: 7.08%
[5]
  Percent Effect: 6.9%
Homo sapiens
  Percent Effect: 56.9%
[6]
  Percent Effect: 9.52%
[7]
  Percent Effect: 20%
[8]
  Percent Effect: -24.3%

## Cc1cccc(C(=O)N2CCCN(Cc3cnn(C)c3)CC2)n1
[1]
  Percent Effect: -0.00911%
[2]
  Percent Effect: -5.13%
[3]
  Percent Effect: 4.36%
Trypanosoma cruzi
  Percent Effect: 1.6%
[4]
  Percent Effect: 6.15%
[5]
  Percent Effect: -6.74%
Homo sapiens
  Percent Effect: 13.4%
[6]
  Percent Effect: -0.478%
[7]
  Percent Effect: 1.21%
[8]
  Percent Effect: -3.37%

## CNC(=O)C1CCC(NC(=O)N(C)Cc2c(C)noc2C)CC1 (stereo not given)
[1]
  Percent Effect: -5.49%
[2]
  Percent Effect: 10.3%
[3]
  Percent Effect: -15.1%
Trypanosoma cruzi
  Percent Effect: 11%
[4]
  Percent Effect: -3.28%
[5]
  Percent Effect: 1.96%
Homo sapiens
  Percent Effect: 2.07%
[6]
  Percent Effect: 6.22%
[7]
  Percent Effect: 18.1%
[8]
  Percent Effect: 96.3%

## Cc1cc(-c2ccc(C(=O)O)cc2)nc(C2CCCN(C(C)C)C2)n1 (stereo not given)
[1]
  Percent Effect: -0.51%
[2]
  Percent Effect: 12%
[3]
  Percent Effect: 1.15%
Trypanosoma cruzi
  Percent Effect: 1.77%
[4]
  Percent Effect: 0.885%
[5]
  Percent Effect: 6.08%
Homo sapiens
  Percent Effect: 4.86%
[6]
  Percent Effect: 6.35%
[7]
  Percent Effect: 17.5%
[8]
  Percent Effect: -24.7%

## CCCn1nc2c(cc1=O)CN(CC(=O)Nc1ccncc1)CC2
[1]
  Percent Effect: -3.45%
[2]
  Percent Effect: 10.4%
[3]
  Percent Effect: 6.89%
Trypanosoma cruzi
  Percent Effect: -3.17%
[4]
  Percent Effect: 2.25%
[5]
  Percent Effect: 17.2%
Homo sapiens
  Percent Effect: 3.95%
[6]
  Percent Effect: 3.92%
[7]
  Percent Effect: 11.8%
[8]
  Percent Effect: -14.2%

## CCN1CCN(c2ccc(CNC(=O)c3ccc(Cl)o3)cn2)CC1
[1]
  Percent Effect: -0.96%
[2]
  Percent Effect: 21.3%
[3]
  Percent Effect: -3.96%
Trypanosoma cruzi
  Percent Effect: 2.41%
[4]
  Percent Effect: 6.21%
[5]
  Percent Effect: 18.4%
Homo sapiens
  Percent Effect: 0.841%
[6]
  Percent Effect: 7.89%
[7]
  Percent Effect: 15.4%
[8]
  Percent Effect: -10.4%

## CN1CCCC2(CCN(C(=O)CCn3cncn3)C2)C1=O (stereo not given)
[1]
  Percent Effect: -9.37%
[2]
  Percent Effect: 2.7%
[3]
  Percent Effect: 4.1%
Trypanosoma cruzi
  Percent Effect: 4.17%
[4]
  Percent Effect: 5.94%
[5]
  Percent Effect: 12%
Homo sapiens
  Percent Effect: -0.496%
[6]
  Percent Effect: 4.79%
[7]
  Percent Effect: 19.5%
[8]
  Percent Effect: -0.366%

## CCc1nc(CN2CCCN(C(=O)CCSC)CC2)cs1
[1]
  Percent Effect: -1.79%
[2]
  Percent Effect: 12.8%
[3]
  Percent Effect: -12.3%
Trypanosoma cruzi
  Percent Effect: -7.98%
[4]
  Percent Effect: 6.15%
[5]
  Percent Effect: 9.81%
Homo sapiens
  Percent Effect: 22.8%
[6]
  Percent Effect: 0.478%
[7]
  Percent Effect: 18.1%
[8]
  Percent Effect: -4.21%

## Cc1nn(-c2ccccc2)cc1C(=O)N1CCCC(n2cccn2)C1 (stereo not given)
[1]
  Percent Effect: -2.22%
[2]
  Percent Effect: 13.3%
[3]
  Percent Effect: 4.19%
Trypanosoma cruzi
  Percent Effect: 1%
[4]
  Percent Effect: 7.09%
[5]
  Percent Effect: 9.07%
Homo sapiens
  Percent Effect: -2.62%
[6]
  Percent Effect: 4.74%
[7]
  Percent Effect: 12.8%
[8]
  Percent Effect: -12.7%
